# Sampled rows, rich in hits. Any-hit rate of the full collection: about 2.9%.
# SNCA expr inh: reduces expression of the alpha-synuclein gene. actives 0.17% (n = 140,000). HEK-293 SNCA-luciferase knock-in, luminescence, 24 h. Potency, µM (top dose mostly 57.2 µM), for inactives: at the top dose activity change, negative = inhibition, actives largely listed as inhibitors. AID 1671194;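 also: potency is read from the fitted curve at half-maximal effect; plate controls were DMSO cells for no effect and cell-free wells for full effect; nearly all actives have a fitted effect of over 45% in size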
# KDM5B inhibitor: KDM5B demethylase inhibition; Q9UGL1; KDM5B demethylase, FDH-coupled NADH fluorescence (FDH is formaldehyde dehydrogenase); Potency, µM (top dose mostly 57.7 µM), usual class: inhibitors; actives 2.6% (n = 220,000); AID 1347165; also: potency is read from the fitted curve at half-maximal effect; 0% is about no effect; nearly all actives have a fitted effect of over 70% in size
#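 Compound dilutions met 200 nM (final) KDM5BΔAP for 10 min at room temperature before substrate addition. The substrate mix held 12.5 µM H3K4me3 with cofactors 25 µM α-ketoglutarate and 50 µM Fe²⁺. NADH signal gain over 30 min defined activity.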
# HEK293 viab: cell viability loss counter-screen | HEK-293-SNCA-luc viability, GF-AFC fluorescence, 24 h | Potency, µM (series often up to 57.1 µM), for the others: at the top dose activity change, negative = cytotoxicity, actives largely listed as cytotoxic | actives 0.12% (n = 150,000);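 also: potency is read from the fitted curve at half-maximal effect; 0% = DMSO-treated cells and -100% = medium-only wells without cells; nearly all actives have a fitted effect of over 30% in size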
#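 Cytotoxicity counterscreen: after 24 h compound treatment of genome-edited SNCA-luciferase HEK-293 cells, live-cell protease substrate GF-AFC read by fluorescence after 30 min; activity scaled between DMSO (0%) and medium-only (-100%), curves Hill-fitted.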
# IP6K1 inhibitor: inhibitors of human IP6K1 | IP6K1 kinase, ADP-Glo luminescence, 2 h; stronger effect = lower value | activity change, % (series mostly up to about 58 µM) | actives 0.81% (n = 140,000) | AID 1645851; in the data active = activity change below about -25%; also: % is scaled to controls: 0 for no effect and ±100 for the full control effect
#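 ADP-Glo luminescence measures ADP made by human IP6K1 during a 2 h RT reaction with ATP/IP6 (mix at 1.3 mM/130 uM); top library doses 57.5 and 19.1 uM final.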
# IP6K1 inh cnf: human IP6K1 inhibition, confirmatory. recombinant IP6K1 kinase, ADP-Glo luminescence, 2 h. Potency, µM (highest dose often 49 µM), inactives show at the top dose activity change, negative = inhibition, most hits filed as inhibitors. actives 13% (n = 1,200). shares compounds with IP6K1 inhibitor; also: potency is read from the fitted curve at half-maximal effect; % is scaled to controls: 0 for no effect and ±100 for the full control effect; nearly all actives have a fitted effect of over 65% in size
# Active calls of the source: *; i = inactive; u = inconclusive; x = no result given; ! = not confirmed by another sample; [ ] = remark or other dose. Unless noted, calls follow the shape of the dose curve; as a rule, active = well fitted curve in the direction sought with a large enough effect; inconclusive = small, poorly fitted or top-dose-only effect, or another doubt; inactive = no such curve, though single readings can be large; an effect the other way counts as inactive or inconclusive.
SMILES,SNCA expr inh,KDM5B inhibitor,HEK293 viab,IP6K1 inhibitor,IP6K1 inh cnf
O=C(O)c1cccc(Nc2ncnc3ccc(Br)cc23)c1,10%,u,0%,-26*,u
O=C(NCc1ccco1)N[C@@H]1[C@@H](Cc2ccccc2)[C@H]2OCC[C@@H]12,44%,i,4%,11,x
CC(C)c1ccc(OCc2cc(=O)n3c(-c4ccccc4)csc3n2)cc1,32%,u,-14%,-31*,-7%
COc1c(C)cc(C(C(=O)O)N2CCC(CN3CCCC3=O)CC2)cc1C (centres undefined),7%,i,7%,-14,x
COc1ccccc1-c1nc(C(=O)NCc2cccs2)n2ccccc12,42%,u,-6%,36,x
Cc1cccc(N2CCN(S(=O)(=O)c3csc(C(N)=O)c3)CC2)c1C,-12%,i,-7%,-42*,7.3µM*
NC(=O)Cc1c[nH]c2ncc(-c3cccc(F)c3)cc12,0%[87.6 µM],32µM*,1%[87.6 µM],-35*,u
Cc1ccc(-c2cc(C(F)(F)F)c(C#N)c(SCC(=O)O)n2)cc1,8%,u,-4%,-35*,3%
Cc1nc(N2CCC(NC(=O)Cc3ccccc3Cl)CC2)cc(C(F)(F)F)n1,-13%,u,-4%,-1,x
Cc1ccc(C2=Nc3ccccc3NC(c3ccncc3)=N2)cc1,-15%,i,-19%,-30*,9%
COc1ccc(NC(=O)CN2CCN(Cc3ccccc3Cl)S2(=O)=O)cc1Cl,15%,i,-11%,-29*,u
O=C(Nc1noc2ccccc12)c1ccc(Br)o1,x,i,x,x,x
CCC(=O)N(C1CCOCC1)C1CCN(S(=O)(=O)c2ccc(F)c(Cl)c2)CC1,6%,i,5%,-13,x
CC(C)NC(=O)N1CC[C@H](N=C2Nc3cc(F)ccc3N(CC(F)F)c3ccc(Cl)cc32)C1,x,x,6%[12.5 µM],-5,-6%[13.7 µM]
CCC(C)(C)C(=O)NCc1cc2c(nc1OC)CN(C1CCCC1)C2=O,-3%,i,-6%,-30*,9%
O=C(Nc1cc2cccc([N+](=O)[O-])c2oc1=O)c1ccc(F)cc1,x,i,x,x,x
COc1ccccc1N1CCN(C(=O)CCc2ccccc2C)CC1=O,13%,i,1%,-34*,-16%
O=C(NC[C@H](O)CO)c1ccncc1Nc1ccc(I)cc1F,30%,x,-13%,x,-2%
COc1ccc(CN2CCC3(CC2)Cc2ccccc2CNC3=O)cc1F,0%,i,-6%,-9,x
CNC(=O)c1cccc(-c2cnc(Nc3ccc(N4CCOCC4)cc3)c3c2CCO3)c1,96%[87.6 µM],u,-23%[87.6 µM],-19,x
Cc1ccc2nc(-c3ccco3)c(Nc3ccc4c(c3)OCCO4)n2c1,60%,i,-12%,-28*,16%
Clc1ccc(CN2CCN(Cc3nnsc3Cl)CC2)cc1,x,i,x,x,x
Cc1cc(-c2ccc(C)c(S(=O)(=O)N3CCC(C)CC3)c2)on1,-9%,u,-5%,-26*,-17%
CCOC(=O)c1ccc(NC(=O)CSc2nccn2-c2cc(C)cc(C)c2)cc1,-11%,i,0%,-27*,u
CN(C(=O)c1cc(=O)[nH]c2ccccc12)c1ccccc1,x,i,x,x,x
SMILES,SNCA expr inh,KDM5B inhibitor,HEK293 viab,IP6K1 inhibitor,IP6K1 inh cnf
COc1ncccc1-c1cnc2[nH]cc(CC(N)=O)c2c1,69%[87.6 µM],32µM*,2%[87.6 µM],-29*,u
Cc1ccc2c(c1)N(C(=O)N1CCC(C(=O)NCc3cccc(Br)c3)CC1)CCO2,-36%,i,-8%,-102*,-12%
COc1cccc(CNC(=O)[C@@H]2C[C@@H](O)CN2C2CCN(C(=O)Cc3cccc(OC)c3)CC2)c1,-20%,i,1%,-7,x
Cc1nc2cc(NC(=O)c3cc(S(=O)(=O)Nc4ccc(C)c(Cl)c4)ccc3Cl)ccc2o1,x,i,x,x,x
Cc1oc2c(c1C(=O)N(C)C)CN(Cc1ccc(Br)o1)CC2,15%,i,-7%,-10,x
COc1ccc(OC)c(CN2CCNc3cc(-c4ccnc(C)c4)ncc3C2)c1,45%[87.6 µM],i,-20%[87.6 µM],-27*,3%
CN(C)C[C@@H]1CN(C)C[C@H]1NC(=O)CCCc1ccccc1,9%,u,3%,-9,x
CC(C)(C)c1ccc(-c2cc(C[C@H]3CNCC[C@H]3CC(=O)N3CCCCC3)no2)cc1,u,u,u,5,x
COc1cc(/C=C(\C#N)C(=O)c2ccc(O)c(O)c2)cc(I)c1O,2%,x,-16%,x,2.1µM*
C=CCNC(=O)[C@@H]1Cc2cn(Cc3cc(C)on3)c3cccc(c23)[C@H](CC(C)C)N1,u,u,u,-15,x
Cn1c(C(=O)N2CCc3ccccc3C2)cc2ccccc21,x,i,x,x,x
CCC(=O)Nc1ccc(-c2c(-c3ccc(C)cc3)nn(-c3ccc(F)cc3)c2OC(C)=O)cc1,2%,u,-7%,-8,x
CCN(CC)c1cc(CCC(=O)N2CCN(c3ccc(Cl)cc3)CC2)ccn1,-20%,u,0%,-1,x
Cc1ccc(-c2ccc3nnc(CNC(=O)c4cc(C)ccc4C)n3n2)cc1,2%,u,0%,-15,x
COc1ccc2c(c1)CCc1c-2n[nH]c1C(=O)N1CCc2nc3cc(-c4ccccc4)[nH]n3c(=O)c2C1,-27%,u,-9%,0,x
O=C(c1cscn1)N1CCc2nn(CC3CC3)c(=O)n2CC1,-2%,i,-1%,-11,x
COc1ccc(OC)c(-c2cnc3[nH]cc(CC(=O)NCc4cccnc4)c3c2)c1,-20%[87.6 µM],i,4%[87.6 µM],-16,x
Cc1ccc(C(=O)N2CC(N(C)c3ccccc3C)C2)cc1,-29%[87.6 µM],i,-15%[87.6 µM],1,x
CC(=O)Nc1ccc(NS(=O)(=O)c2ccc(Cl)s2)cc1,13%,i,7%,-28*,-25%
COc1ccc(-c2cn3c(n2)sc2cc(C(=O)NCCCN4CCCCCC4)ccc23)cc1,46%,u,-26%,-62*,-4%
Cc1ccc(-c2nc(S(=O)(=O)c3ccc(Cl)cc3)c(N3CCCCC3)o2)cc1,1%,u,21%,-34*,u
Cn1ccc2c(C(=O)NCCC(N)=O)nc(-c3ccccc3C(F)(F)F)cc21,10%[87.6 µM],i,1%[87.6 µM],-12,x
O=C(c1ccc2[nH]ccc2c1)N1CCC2(CC1)N=C(c1ccc(Br)cc1)NO2,21%,i,-1%,-5,x
C#CC[C@H](c1nc2cc(Cl)ccc2c(=O)n1Nc1ccccc1)N(CCCN)C(=O)c1cccc(Cl)c1F,x,x,u,13,x
O=C(NCc1ccco1)[C@@H]1Cc2nc[nH]c2CN1Cc1cccnc1,-6%[87.6 µM],u,7%[87.6 µM],2,x
CC(C)C(=O)N1c2ncnn2C2(CCCCC2)[C@@H]2CCCC[C@@H]21,-20%,u,5%,-30*,-17%
C[S+](=O)([O-])NCc1nnc2n1C(C(=O)NCc1ccccc1F)CC2 (centres undefined),1%,x,12%,-28*,-2%
CN1C(=O)N[C@H](Cc2c[nH]c3c(Cl)cccc23)C1=O,x,x,x,x,-5%
O=C(NCc1ccco1)c1ccc2c(c1)N(Cc1ccccc1)C(=O)c1ccccc1S2,u,u,u,-28*,u

# Compound activity (PubChem)
